Data: PubChem BioAssay (NCI)
This is part of a sample that, as a whole, favours compounds with a hit. Of some 83,000 tested, about 20% had one in any assay.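 Interpretation: 100, growth as untreated; towards 0, rising growth inhibition; 0, no net growth; 0 to -100, cell death. Compounds scoring below 10 were considered active.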 A number with no mark means an inactive call. Activity calls are given as the source filed them.

Each compound was assayed on IGROV1 ovarian (assay: NCI-60 one-dose screen, 48 h (100 = growth as untreated, 0 = no growth, -100 = all killed)). Details: 10 µM unless noted.

| Compound | growth |
| --- | --- |
| COc1cc(Nc2c(C#N)cnc3cc(OCCCN4CCN(C)CC4)c(OC)cc23)c(Cl)cc1Cl | 6.33% (active) |
| COc1ncc(-c2ccc3nccc(-c4ccnnc4)c3c2)cc1NS(=O)(=O)c1ccc(F)cc1F | -24.1% (active) |
| C/C(=C(/c1ccc(Cl)cc1)c1ccc(OCCN2CCCC2)cc1)c1ccccc1 | 65.9% |
| COc1cc(OC)c(/C=C/S(=O)(=O)Cc2ccc(OC)c(NCC(=O)O)c2)c(OC)c1 | 22.6% |
| Nc1ncnc2c1ccn2-c1cccc(NC(=O)c2ccc(N3CCOCC3)c(C(F)(F)F)c2)c1 | 40.5% |
| C/C=C/C=N/NC(=S)Nc1ccccc1 | 93.6% |
| C=CC(=O)Nc1cc(Nc2nccc(-c3cn(C)c4ccccc34)n2)c(OC)cc1N(C)CCN(C)C | -48.8% (active) |
| C[C@@H](NC(=O)c1ncnc(N)c1Cl)c1ncc(C(=O)Nc2cc(C(F)(F)F)c(Cl)cn2)s1 | 63.5% |
| COc1cc2c(Oc3ccc4[nH]c(C)cc4c3F)ncnc2cc1OCCCN1CCCC1 | 46.6% |
| NC[C@@](O)(c1ccc(Cl)cc1)c1ccc(-c2cn[nH]c2)cc1 | -18% (active) |
| Cc1cc(O)cc(-c2c(-c3ccnc(-c4cccnc4)c3)cnn2C)c1 | 58.8% |
| CS(=O)(=O)N1CCN(Cc2cc3nc(-c4cccc5[nH]ncc45)nc(N4CCOCC4)c3s2)CC1 | -28.4% (active) |
| CN[C@@H]1C[C@H]2O[C@@](C)([C@@H]1OC)n1c3ccccc3c3c4c(c5c6ccccc6n2c5c31)C(=O)N[C@H]4O | 0.929% (active) |
